IL-1B inflam inh: inflammasome signaling inhibition, IL-1 beta readout; activity change, % at 57.5 µM; THP-1 LPS/ATP IL-1B secretion, AlphaLISA, 16 h; stronger effect = lower value; 360,000 tested, 4.7% active; in the data active = activity change below about -50%; inconclusive = mostly about -30% to -49%; note: % is set by controls: 0 for no effect and ±100 for the full control effect
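Secreted IL-1B measured by AlphaLISA bead assay after 16 h compound exposure of THP-1 cells; compounds (final up to 57.5 uM) added 1 h before LPS (250 ng/mL) and ATP (1.25 mM) stimulation; lower signal means less secretion.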
MCF10A rereplic: induces DNA re-replication in MCF 10a normal breast cells. MCF 10A DNA re-replication, Hoechst nuclear intensity, 48 h. Potency, µM (doses to about 46.1 µM), for inactives: top-dose activity, positive = re-replication, most hits filed as activators. 350,000 tested, 2.9% active. AID 624296; note: potency is the fitted concentration of half-maximal effect; % of control where 0% means no effect; nearly all actives have a fitted effect of over 50% in size
SW480 rereplic: inducers of DNA re-replication in SW480 colon cancer cells | Potency, µM (titrated, usually from 46.1 µM), without a hit: at the highest dose re-replication activation, most hits filed as activators | 340,000 tested, 1.8% active | SW480 DNA re-replication, Hoechst DNA content imaging, 48 h; note: potency is the fitted concentration of half-maximal effect; % of control where 0% means no effect; nearly all actives have a fitted effect of over 55% in size
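Quantitative HTS format with DMSO vehicle controls; 48 hr drug incubation at 37 C, then 40 min Hoechst staining and scanning imager measurement at 405 nm excitation.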
KB-V1 MDR tox: kills drug-selected multidrug resistant KB-V1 cells. KB-V1 MDR cells viability, CellTiter-Glo, 72 h. Potency, µM (series often up to 46.1 µM), usual class: cytotoxic. 400,000 tested, 3.4% active. AID 1347076; note: potency is the fitted concentration of half-maximal effect; % is set by controls: 0 for no effect and ±100 for the full control effect; nearly all actives have a fitted effect of over 60% in size
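KB-V1, DMEM (no phenol red) + 10% FBS; cpd pin-transferred, titration series; 72 h, 37 degrees C; CellTiter-Glo, luminescence. Data normalized, curve-fit.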
KB-3-1 tox: KB-3-1 parental cell cytotoxicity; KB-3-1 viability, CellTiter-Glo ATP luminescence, 72 h; Potency, µM (series often up to 46.1 µM), usual class: cytotoxic; 400,000 tested, 1.4% active; note: potency is the fitted concentration of half-maximal effect; % is set by controls: 0 for no effect and ±100 for the full control effect; nearly all actives have a fitted effect of over 60% in size
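KB-3-1 cells, DMEM (no phenol red) + 10% FBS; compound by pin transfer, 72 h, 37 °C. Readout: CellTiter-Glo luminescence after 10 min. Data normalized, curve-fitted.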
Numbers without * were called inactive; i = inactive; ? = inconclusive; . = no result given; ! = a repeat was not active. Most compounds without a hit are left out; they make up all but 9.9% or so of the library. Unless noted, calls come from the whole dose curve; as a rule, active = well fitted curve in the direction sought with a large enough effect; inconclusive = small, poorly fitted or top-dose-only effect, or another doubt; inactive = no such curve, though single readings can be large; an effect the other way counts as inactive or inconclusive.

SMILES	IL-1B inflam inh	MCF10A rereplic	SW480 rereplic	KB-V1 MDR tox	KB-3-1 tox
N#CC(C#N)=C1C=CC=CN1/C(=C\c1ccco1)C(=O)c1ccc(Br)cc1	-106*	3.3µM*	4.6µM*	i	?
COCCCn1c(=NC(C)=O)c(C#N)cc2c(=O)n3cccc(C)c3nc21	.	18µM*	5.8µM*	i	i
Cc1ccc(S(=O)(=O)c2[nH]c(-c3ccccc3)nc2SCC(N)=O)cc1	.	.	.	i	i
Cc1ccccc1CN1C(=O)/C(=C\c2ccc(C(=O)NCCN3CCOCC3)cc2)Sc2ccccc21	?	21µM*	?	i	i
Clc1ccc2nc(COc3ccccc3)[nH]c2c1	-23	3.3µM*	7.3µM*	i	?
COc1ccc(CN(C(=O)CSc2nnc(-c3ccccc3C)o2)c2ccc(F)cc2)cc1	-3	14%	?	i	i
CCOc1ccc(NC(=O)c2cc(OC)nc3ccccc23)cc1	50	23µM*	?	?	1.2µM*
CN(CC1CCN(CCc2cccc(C(F)(F)F)c2)CC1)C(=O)c1ccc(F)cc1F	-51*	7%	11%	i	i
COCCCNc1c2c3c(cccc3[nH]c1=O)C(=O)c1ccccc1-2	13	15µM*	18µM*	2.1µM*	5.8µM*
COc1cccc(-c2noc(C3CCCN(C(=O)c4ccccc4OC)C3)n2)c1 (stereo not given)	21	9%	0%	i	i
COc1cccc(-c2nn3c(-c4ccccn4)nnc3s2)c1	.	8%	-19%	i	i
O=CC(=O)c1ccc(Br)cc1	.	.	.	?	i
O=C(CSc1nnnn1-c1ccccc1)N1CCCc2ccccc21	-55*	14%	0%	?	i
COc1ccc(/C=C/C(=O)c2ccc3ccccc3c2O)cc1CN1CCOCC1	-67*	2%	-2%	i	i
C=CCNC(=O)/C(C#N)=C/c1ccccc1Cl	-58*	12%	-140%	i	i
O=C(c1ccccc1)c1ccc(Oc2ccc([N+](=O)[O-])cc2[N+](=O)[O-])cc1	-95*	12µM*	3.3µM*	?	?
NC(=S)NNc1ccnc2cc(Cl)ccc12	-3	8%	-14%	?	i
CN(C)CCCN(C(=O)COc1ccccc1)c1nc2cc3c(cc2s1)OCCO3	-1	1%	-33%	i	i
CC(=O)Nc1ccc(CN(C)c2c(C)nc3ccc(C(=O)N4CCN(C(=O)c5ccco5)CC4)cn23)cc1	22	.	.	i	i
COc1ccc(S(=O)(=O)N2CCOCC2)cc1NC(=O)c1cc2c(s1)CCCC2	14	-3%	-4%	i	i
O=C(Nc1nc(-c2ccc(Cl)cc2)cs1)c1cccnc1	-10	?	-24%	i	i
COc1cccc(Cn2ncc3c4sc(SC)cc4n(C)c3c2=O)c1	.	.	.	i	i
C(=C/c1nccc2c1[nH]c1ccccc12)/c1ccc2c(c1)OCO2	-2	?	21µM*	i	i
CC(CC(=O)Nc1ncc([N+](=O)[O-])s1)c1ccccc1 (stereo not given)	-63*	17%	-1%	?	i
COc1ccc(OC)c(NC(=O)c2cccc(NC(=O)c3ccccc3C(=O)O)c2)c1	0	-3%	-8%	i	i
SMILES	IL-1B inflam inh	MCF10A rereplic	SW480 rereplic	KB-V1 MDR tox	KB-3-1 tox
Cn1c(-c2ccccc2)cc2c3no[n+]([O-])c3ccc21	67	?	3.7µM*	?	3.7µM*
O=C(NCC(c1ccc(F)cc1)N1CCOCC1)c1ccc([N+](=O)[O-])o1 (stereo not given)	.	18µM*	10µM*	?	?
CC(CCNC(=O)c1ccccc1)(CCNC(=O)c1ccccc1)[N+](=O)[O-]	-16	2%	1%	15µM*	i
O=C(Cc1ccccc1)Nc1cccc([N+](=O)[O-])c1	-15	-10%	-2%	i	i
CCOc1ccc(CN2CCN(S(=O)(=O)c3ccc(NC(C)=O)cc3)CC2)cc1	-17	?	-1%	?	?
Cc1ccc(-c2nc(Nc3ccc(O)cc3)c3ccccc3n2)cc1	-88*	?	?	?	?
Cc1cc(C)c(C)c(OCCCN(C)C)c1	0	10%	?	i	i
Cc1cc(C)cc(NC(=O)NCCc2c(C)nn(C)c2C)c1	.	.	.	i	i
Cc1cc(/C=N\NC(=O)CC(=O)NC2CCCCC2)c(C)n1-c1ccc(Cl)c(Cl)c1	0	30%	27%	?	?
Cc1ccc(C(=O)N2CCN=C2SCc2ccc([N+](=O)[O-])cc2)cc1	?	11%	-5%	?	?
O=S(=O)(c1ccc2c(c1)C(=NO)c1cc(S(=O)(=O)N3CCCCC3)ccc1-2)N1CCCCC1	-85*	2.1µM*	12µM*	5.2µM*	1.2µM*
Cc1c(C(=O)N(CCc2ccccc2)Cc2ccccc2)cccc1[N+](=O)[O-]	-82*	?	?	i	i
CCCCCCc1cc2cc(C(=O)Nc3ccccc3)c(=O)oc2cc1O	-3	?	2.1µM*	2.3µM*	i
O=C(NNC(=S)NC1CCCCC1)c1sc2ccccc2c1Cl	-11	?	.	18µM*	i
c1ccc(CNc2ncnc3c2ncn3Cc2ccccc2)cc1	.	.	.	i	i
O=C(CSc1nc2c([nH]c3ccccc32)c(=O)n1-c1ccc(Cl)cc1)NC1CCCCC1	.	.	.	?	i
COc1ccc(C(C)=O)cc1CSc1nc2ccccc2c(=O)n1-c1ccccc1C	-3	4%	4%	21µM*	i
N#CCSc1n[nH]c2nc3c(c(=O)n12)C1(CCCCC1)Cc1ccccc1-3	-26	16µM*	?	i	i
COc1ccc(NC(=O)[C@@H]2CC=C[C@@H]3CCN(Cc4ccc(Cl)c(Cl)c4)C(=O)[C@@H]32)cc1	?	-31%	?	23µM*!	?
CCOC(=O)CC(=O)CSc1nc2c(cc1C#N)CCC2	1	4.6µM*	?	i	i
CCCCCCSc1ccc(-c2nc3cnccn3c2NCCCC)cc1	0	?	21µM*	i	i
CCCCOc1ccc(C(=O)NCC(=O)NCCOc2ccccc2OC)cc1	-15	9%	0.92µM*	i	i
O=C(CC(=O)Nc1ccccc1[N+](=O)[O-])Nc1ccccc1[N+](=O)[O-]	-64*	2%	2%	i	i
COc1ccccc1CNC(=O)C(Cc1c[nH]c2ccccc12)NC(=O)OCc1ccccc1 (stereo not given)	-26	18%	2%	18µM*	?
Cc1cccc(Cn2nnc3c(=O)[nH]c(C4CCCN(C(=O)c5ccc(C(C)(C)C)cc5)C4)nc32)c1 (stereo not given)	.	.	.	i	?
CCc1ccc(CN(C(=O)c2ccc(OC)cc2)C2CCS(=O)(=O)C2)cc1 (stereo not given)	.	.	.	i	i

Assay outcomes (PubChem)
